# High-throughput results: PubChem, National Center for Advancing Translational Sciences (NCATS)
# Sm TGR inh: inhibitors of Schistosoma mansoni thioredoxin glutathione reductase. hit rate 3% among 360,000. purified TGR, DTNB reduction, TNB absorbance 405 nm. AID 485364. Potency, µM (top dose mostly 114 µM), hits mostly inhibitors. Q962Y6; note: nearly all actives have a fitted effect of over 60% in size
#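 TGR 20 nM + NADPH 100 uM (dispensed conc.), cpd preinc 15 min RT; start with NADPH (500 uM addition) then DTNB (15 mM addition). Kinetic TNB absorbance, 405 nm filter. Four-parameter Hill fit across titration.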
# AmpC inh detg: inhibitors of E. coli AmpC beta-lactamase with detergent. AmpC hydrolysis of nitrocefin, absorbance 480 nm, 0.01% Triton. Potency, µM (highest dose often 114 µM), actives largely listed as inhibitors. hit rate 0.041% among 370,000. AID 485294; note: nearly all actives have a fitted effect of over 25% in size
# Target sequence (P00811 whole entry, looked up): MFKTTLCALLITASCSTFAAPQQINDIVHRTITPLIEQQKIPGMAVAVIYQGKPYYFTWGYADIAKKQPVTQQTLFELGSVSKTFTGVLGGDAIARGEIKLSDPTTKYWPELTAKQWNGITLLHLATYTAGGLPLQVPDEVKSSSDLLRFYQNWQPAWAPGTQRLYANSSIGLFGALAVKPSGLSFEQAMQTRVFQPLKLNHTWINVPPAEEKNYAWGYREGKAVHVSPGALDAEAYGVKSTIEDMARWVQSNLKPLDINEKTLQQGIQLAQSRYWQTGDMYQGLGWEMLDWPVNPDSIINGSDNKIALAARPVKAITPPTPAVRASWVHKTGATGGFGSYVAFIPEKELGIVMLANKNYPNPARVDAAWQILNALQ
#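 AmpC (5.3 nM in the dispensed reagent) in 20 mM phosphate pH 7.0 with 0.01% (detergent screen) or 0.0001% Triton X-100 was preincubated with compounds for 15 min at room temperature. Nitrocefin was then added from an 800 uM solution, and hydrolysis was followed at 480 nm.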
# AmpC inh no detg: AmpC beta-lactamase inhibition without detergent; P00811; AID 485341; Potency, µM (top dose mostly 57.1 µM), most hits filed as inhibitors; AmpC nitrocefin hydrolysis, absorbance 480 nm, 0.0001% Triton; hit rate 0.52% among 330,000; note: nearly all actives have a fitted effect of over 20% in size
#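 20 mM phosphate pH 7.0 + 0.01% (detergent screen) or 0.0001% Triton X-100; 5.3 nM AmpC reagent; cpd preinc 15 min RT; nitrocefin (800 uM stock) to start; A480 q20 s × 4 min; Activity was normalised to no-enzyme and no-compound control wells.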
# AMA1-RON2 inh: AMA1-RON2 (P. falciparum) interaction inhibition | Potency, µM (series often up to 58.2 µM), actives largely listed as inhibitors | hit rate 0.2% among 360,000 | AlphaScreen AMA1-biotinylated RON2 peptide binding; note: nearly all actives have a fitted effect of over 45% in size
#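 AMA1 (3D7) with his tag at 25 nM final met compounds first, then biotinylated RON2 peptide at 25 nM; detection used donor plus acceptor beads, 10 µg/mL apiece, read by AlphaScreen after 30 min at room temperature.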
# RE007 growth inh: less growth of the S. pombe RE007 Vpr strain; S. pombe RE007 Vpr strain, BacTiter-Glo ATP luminescence, 24 h; Potency, µM (titrated, usually from 92.2 µM), usual class: inhibitors; hit rate 0.21% among 360,000; AID 651644; active = well fitted falling curve with a large enough effect; inconclusive = small, poorly fitted or top-dose-only effect; inactive = no such curve, though single readings can be large or run the other way; note: nearly all actives have a fitted effect of over 50% in size
#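 Fission yeast RE007 carrying one integrated HIV-1 vpr copy, seeded at OD 0.01 in PMG+AL medium with 23 nL pinned compound. Grown 24 h at 30 degrees; viability read by BacTiter-Glo luminescence after 5 min.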
# Numbers stand for hits; i = inactive; ? = inconclusive; nt = no result given; [ ] = another dose, or the depositor's remark. This is a sample that favours compounds with a hit; in the whole collection about 3.2% have one here. Unless noted, calls come from the whole dose curve; as a rule, active = well fitted curve in the direction sought with a large enough effect; inconclusive = small, poorly fitted or top-dose-only effect, or another doubt; inactive = no such curve, though single readings can be large; an effect the other way counts as inactive or inconclusive.
SMILES,Sm TGR inh,AmpC inh detg,AmpC inh no detg,AMA1-RON2 inh,RE007 growth inh
O=C(CN1C(=O)S/C(=C\c2ccccc2)C1=O)NNC(=O)c1ccccc1O,i,?,i,i,i
CC1CCC(NC(=O)Cn2ncc3ccccc32)CC1 (centres undefined),i,?,2.51µM,i,i
O=C(Nc1ccc(S(=O)(=O)Nc2nccs2)cc1)c1nn(-c2ccc(F)cc2)ccc1=O,i,i,10µM,i,i
Cc1ccc(-n2c(SCC(=O)NCc3ccccc3)nc3n[nH]c(C)c3c2=N)cc1Cl,i,i,nt,nt,nt
S=C(NCc1ccncc1)Nc1ccc(Br)cc1,28.2µM,?,i,i,i
O=C(NC(=S)N1CCCC1)c1ccccc1F,i,?,i,i[11.6 µM],i
Fc1cccc(/C=C2\CCCC3=C2NC(=S)NC3c2cccc(F)c2)c1 (centres undefined),20µM,i,?,i,i
N#C/C(=C\c1cn(Cc2ccccc2)c2ccccc12)C(=O)NCc1ccco1,i,i,i,i,i
COc1ccc(NC(=O)c2ccc(-c3ccc(C(C)=O)cc3)o2)cn1,i,i,i,i,i
COc1cccc(NC(=O)Nc2nnc(CC(=O)NCc3ccccc3)s2)c1,i,i,25µM,i,i
CCc1ccccc1N(C)C(=O)C1CCCN(c2ncnc3c2nc2n3CCCCC2)C1 (centres undefined),i,i,nt,nt,nt
O=C(NCCc1ccccc1)c1nn(-c2ccc(F)cc2)nc1CO,i,i,nt,nt,nt
Cc1cc(C=O)c(C)n1-c1ccc(N2CCOCC2)cc1,i,i,i,i,i
Cc1ccc(/C=C/C(=O)N2CCCC(C(N)=O)C2)o1 (centres undefined),31.6µM,i,i,i,i
c1ccc(-c2nc(-c3ccco3)cs2)nc1,22µM,?,i,i,?
COc1ccc2[nH]c(C)c(C(=O)CN3CCc4cc(OC)c(OC)cc4C3)c2c1,i,i,i,i,i
CCCc1nn2c(=O)cc(COC(=O)c3ccccc3NC(=O)c3cccs3)nc2s1,i,i,nt,nt,nt
COc1ccc(-c2ccc(C(c3c(C)[nH][nH]c3=O)c3c(C)[nH][nH]c3=O)o2)c([N+](=O)[O-])c1,28µM,i,i,i,i
COc1ccc(-c2noc(CN(C)Cc3ccccc3)n2)cc1,i,i,i,i,i
Nc1nc(Nc2ccccc2)nc2ccccc12,i,i,i,i,?
OC(CNCc1ccccc1)Cn1ccc2ccccc21 (centres undefined),i,i,18µM,i,i
O=C(O)/C=C\C(=O)Nc1ccccc1N1CCN(c2ccccc2)CC1,11µM,i,i,i,i
COc1ccc(CN2CCNC(=O)C2CC(=O)O)c(OC)c1 (centres undefined),35µM,i,i,i,i
Cc1ccc(CNC(=O)CN2CCCN(Cc3ccc(F)cc3)S2(=O)=O)cc1,i,i,nt,nt,nt
CCOC(=O)C1=C(CC)OC(N)=C(C#N)C1c1ccc(OC)c(OC)c1OC (centres undefined),?,i,i,i,i
SMILES,Sm TGR inh,AmpC inh detg,AmpC inh no detg,AMA1-RON2 inh,RE007 growth inh
COc1ccc(N2CCN(C(=O)CSc3nc(-c4ccc(C(C)C)cc4)no3)CC2)cc1,i,i,nt,nt,nt
COc1ccc(S(=O)(=O)N(CC(=O)NCCSc2ccc(C)cc2)c2ccc(C)cc2)cc1,i,i,nt,nt,nt
Cc1ccc(CNC(=O)C2CCN(S(=O)(=O)c3ccc4c(c3)CC(C)N4C(=O)C3CCC3)CC2)o1 (centres undefined),40µM,?,i,i,i
CCOc1ccc(NC(=S)NC(=O)/C=C/c2ccco2)cc1,22µM,i,i,i,i
CCOC(=O)C1C(c2cccs2)NC(=O)N(C)C1(O)C(F)(F)F (centres undefined),i,i,i,i,i
COc1ccc(CNC(=O)C(=O)NCC(c2ccco2)S(=O)(=O)c2ccc(C)cc2)cc1 (centres undefined),i,i,nt,nt,nt
O=C(NC(=S)NC(=O)c1ccccc1F)c1ccccc1F,2.8µM,?,i,i,i
Oc1ccccc1Oc1ncc(Br)c(Cl)n1,35µM,i,i,i,i
